The results in this text go back to the supplement of paper PMC10646978.

± gives the standard deviation.

What all share (conditions): modulator concentration 10 µM
Assay [1] has as its system RAW-Dual (murine macrophage reporter line). The experiment in a line: NF-kB reporter (SEAP) activity fold change vs agonist alone; higher = enhanced NF-kB activity. In a few lines:
(§1)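 RAW-Dual murine macrophage reporter cells were plated at 50 000 per well in 384-well plates, pin-transferred compound to 10 μM final, and pre-incubated for 1 hour at 37 °C before a PRR agonist was added and the cells incubated overnight. NF-κB activity was read from supernatant SEAP with QUANTI-Blue at 620 nm absorbance, and IRF activity from Lucia luciferase with QUANTI-Luc by luminescence. Each signal was expressed as fold change by dividing by the mean agonist-only control on the same plate. Two replicate plates were averaged, with errors obtained by propagation.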

For assay [2] the test system is unchanged. The assay is described as follows: IRF reporter (Lucia luciferase) activity fold change vs agonist alone; higher = enhanced IRF activity. The procedure, abridged:
as §1

The test system is the same in assay [3]. The assay is described as follows: viability score (confluency relative to resting cells, overnight) (fraction); higher = more viable, active = viable (0.7 or more). The procedure, abridged:
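A compound met the cutoff when both of two confluency masks exceeded 70% of resting cells. Those masks were made with IncuCyte software from IncuCyte images of RAW-Dual macrophages treated overnight at 10 μM final. This is the basis of the viability score, which is confluency relative to resting cells.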

Setting [4] is: agonist: CpG ODN 1826 0.5 ug/mL.

As for `O=C(CCN1C(=O)c2cccc([N+](=O)[O-])c2C1=O)Nc1ccc(Cl)cc1`, the values for the NF-kB reporter in assay [1] (setting [4]), in assay [1] (agonist: LPS 0.1 ug/mL) and in assay [1] (agonist: MPLA […]) were 0.886 ± 0.073, 1.02 ± 0.058 and 0.899 ± 0.077, respectively. In addition, the figures for the IRF reporter in assay [2] (agonist: 3'3'-cGAMP 10 ug/mL), in assay [2] (agonist: LPS 0.1 ug/mL) and in assay [2] (agonist: MPLA […]) were 0.848 ± 0.022, 1.4 ± 0.16 and 1.14 ± 0.23, respectively. Also, in assay [3], the viability score is 1.01 (active).

On to `CCCCOc1ccc(S(=O)(=O)NCCCn2ccnc2)cc1`, for which the NF-kB reporter worked out at 0.946 ± 0.078 in assay [1] (setting [4]), 1.18 ± 0.089 in assay [1] (agonist: LPS 0.1 ug/mL) and 1.21 ± 0.071 in assay [1] (agonist: MPLA […]). Also, the IRF reporter in assay [2] (agonist: 3'3'-cGAMP 10 ug/mL) came out at 1.07 ± 0.038; in assay [2] (agonist: LPS 0.1 ug/mL), 1.84 ± 0.13; in assay [2] (agonist: MPLA […]) it was 1.58 ± 0.2. Moreover, the viability score in assay [3] was 0.987 (active).

With `CC(=O)N=C1NC(=O)C(=Cc2ccc(C)o2)S1`, the NF-kB reporter came out at 0.92 ± 0.088 in assay [1] (setting [4]), 0.847 ± 0.067 in assay [1] (agonist: LPS 0.1 ug/mL) and 0.965 ± 0.026 in assay [1] (agonist: MPLA […]). Further, the IRF reporter in assay [2] (agonist: 3'3'-cGAMP 10 ug/mL) is 0.817 ± 0.065; in assay [2] (agonist: LPS 0.1 ug/mL) it was 0.895 ± 0.082; in assay [2] (agonist: MPLA […]), 0.823 ± 0.083. Also, the viability score in assay [3] was 0.995 (active).

For the compound `Nc1ccc(O)c(C(=O)O)c1`, the NF-kB reporter in assay [1] (setting [4]) was 1.08 ± 0.089; in assay [1] (agonist: LPS 0.1 ug/mL), 0.898 ± 0.12; in assay [1] (agonist: MPLA […]), 1.04 ± 0.022. The IRF reporter in assay [2] (agonist: 3'3'-cGAMP 10 ug/mL) is 0.956 ± 0.053; in assay [2] (agonist: LPS 0.1 ug/mL), 0.923 ± 0.084; in assay [2] (agonist: MPLA […]) it was 1.03 ± 0.13. In addition, the viability score in assay [3] was 0.989 (active).

Consider `COC(CNS(=O)(=O)c1ccccc1Cl)c1cccc(F)c1` (centres undefined), for which the values for the NF-kB reporter in assay [1] (setting [4]), in assay [1] (agonist: LPS 0.1 ug/mL) and in assay [1] (agonist: MPLA […]) were 1.21 ± 0.074, 1.04 ± 0.078 and 1.08 ± 0.038, respectively. Besides, the IRF reporter in assay [2] (agonist: 3'3'-cGAMP 10 ug/mL) was 0.849 ± 0.045; in assay [2] (agonist: LPS 0.1 ug/mL), 1.03 ± 0.055; in assay [2] (agonist: MPLA […]), 0.736 ± 0.12. Besides, the viability score in assay [3] is 0.995 (active).

Turning to `CCCCc1c(CCC)c(=N)c2ccccc2n1C.I`, the NF-kB reporter turned out to be 0.992 ± 0.098 in assay [1] (setting [4]), 1.18 ± 0.091 in assay [1] (agonist: LPS 0.1 ug/mL) and 1.56 ± 0.15 in assay [1] (agonist: MPLA […]). Moreover, the IRF reporter is 1.09 ± 0.048 in assay [2] (agonist: 3'3'-cGAMP 10 ug/mL), 1.67 ± 0.22 in assay [2] (agonist: LPS 0.1 ug/mL) and 2.14 ± 0.32 in assay [2] (agonist: MPLA […]). The viability score in assay [3] was 1.01 (active).

Consider `CCOC(=O)c1ccccc1NC(=O)CN(c1cc(Cl)ccc1OC)S(C)(=O)=O`, for which the NF-kB reporter in assay [1] (setting [4]) was 1.02 ± 0.15; in assay [1] (agonist: LPS 0.1 ug/mL), 1.09 ± 0.067; in assay [1] (agonist: MPLA […]), 0.897 ± 0.054. Besides, the IRF reporter in assay [2] (agonist: 3'3'-cGAMP 10 ug/mL) is 1.02 ± 0.029; in assay [2] (agonist: LPS 0.1 ug/mL), 1.38 ± 0.2; in assay [2] (agonist: MPLA […]) it was 1.14 ± 0.14. Further, the viability score in assay [3] is 1.01 (active).

Consider `O=S(=O)(C=Cc1ccccc1)NCc1ccccc1`, for which the NF-kB reporter turned out to be 0.933 ± 0.15 in assay [1] (setting [4]), 1.03 ± 0.083 in assay [1] (agonist: LPS 0.1 ug/mL) and 0.953 ± 0.085 in assay [1] (agonist: MPLA […]). Besides, the IRF reporter turned out to be 1.03 ± 0.028 in assay [2] (agonist: 3'3'-cGAMP 10 ug/mL), 1.28 ± 0.13 in assay [2] (agonist: LPS 0.1 ug/mL) and 1.61 ± 0.37 in assay [2] (agonist: MPLA […]). Also, the viability score in assay [3] is 0.97 (active).

As to `Cc1ccc(-c2ncnn2-c2ccc(Cl)cc2)cc1`, the NF-kB reporter in assay [1] (setting [4]) came to 0.922 ± 0.072; in assay [1] (agonist: LPS 0.1 ug/mL) it was 0.785 ± 0.051; in assay [1] (agonist: MPLA […]), 1.02 ± 0.11. The IRF reporter in assay [2] (agonist: 3'3'-cGAMP 10 ug/mL) was found to be 0.695 ± 0.036; in assay [2] (agonist: LPS 0.1 ug/mL) it was 1.26 ± 0.073; in assay [2] (agonist: MPLA […]), 1.4 ± 0.15. In addition, the viability score in assay [3] is 1.01 (active).

As for `C=CCN1C(=O)C(C)(C)COc2cc(NC(=O)c3ccc(Br)o3)ccc21`, the NF-kB reporter in assay [1] (setting [4]) stood at 1.25 ± 0.11; in assay [1] (agonist: LPS 0.1 ug/mL) it was 0.93 ± 0.21; in assay [1] (agonist: MPLA […]), 1.07 ± 0.037. The IRF reporter in assay [2] (agonist: 3'3'-cGAMP 10 ug/mL) came out at 0.53 ± 0.046; in assay [2] (agonist: LPS 0.1 ug/mL), 0.933 ± 0.096; in assay [2] (agonist: MPLA […]), 0.982 ± 0.24. In addition, the viability score in assay [3] was 0.994 (active).

In the case of `CCN(CC)C(=O)N1CCN(C)CC1.O=C(O)CC(O)(CC(=O)O)C(=O)O`, the NF-kB reporter in assay [1] (setting [4]) is 1.04 ± 0.19; in assay [1] (agonist: LPS 0.1 ug/mL), 0.975 ± 0.18; in assay [1] (agonist: MPLA […]) it was 0.92 ± 0.065. The IRF reporter is 0.895 ± 0.057 in assay [2] (agonist: 3'3'-cGAMP 10 ug/mL), 1.23 ± 0.23 in assay [2] (agonist: LPS 0.1 ug/mL) and 1.16 ± 0.27 in assay [2] (agonist: MPLA […]). Further, the viability score in assay [3] was 0.995 (active).

With `CN1CCN(c2ccc(C(=O)Nc3n[nH]c4ccc(Cc5cc(F)cc(F)c5)cc34)c(NC3CCOCC3)c2)CC1`, the NF-kB reporter in assay [1] (setting [4]) was 0.971 ± 0.043; in assay [1] (agonist: LPS 0.1 ug/mL), 1.21 ± 0.097; in assay [1] (agonist: MPLA […]) it was 1.87 ± 0.11. Besides, the IRF reporter in assay [2] (agonist: 3'3'-cGAMP 10 ug/mL) is 0.129 ± 0.0061; in assay [2] (agonist: LPS 0.1 ug/mL), 0.482 ± 0.14; in assay [2] (agonist: MPLA […]), 0.465 ± 0.13. For the same compound, in assay [3], the viability score was 0.947 (active).
